Neddyl block: blocks human cullin neddylation; calls only at 25 µM; AID 651699; P61081+Q13564; TR-FRET cullin neddylation, biochemical; hit rate 0.58% among 360,000; in the data active = inhibition above about 36%
PfG6PD inh: PfG6PD (Plasmodium falciparum) enzyme inhibition. PfGluPho enzyme, NADPH resazurin-diaphorase fluorescence. hit rate 0.78% among 350,000. inhibition, % at 20 µM;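 active = inhibition reaching at least a set limit at 20 µM in the primary screen, cut at about 59% in these data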;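 also: 0% = DMSO wells with substrate and 100% = DMSO wells lacking glucose-6-phosphate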
FAS TE block: inhibitors of human fatty acid synthase thioesterase domain; P49327; recombinant FAS-TE, OMFH fluorogenic substrate, fluorescence endpoint; inhibition, % at 15 µM; hit rate 0.67% among 360,000;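 active = compounds whose normalised, plate-corrected inhibition of enzyme fluorescence in the single-dose primary screen is 50% or more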;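 also: 0% = DMSO with enzyme and 100% = substrate without enzyme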
proKLK7 act: proKLK7 (human) activation, primary screen | P49862 | purified proKLK7, EDANS-DABCYL substrate fluorescence; 100% is mature enzyme control, 0% vehicle | activation, % at 7 µM | hit rate 0.9% among 370,000;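 active = activation above the mean of all tested compounds plus 3 SD, computed per campaign excluding outliers beyond control limits, cut at about 13% in these data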
Target sequence (P49862 whole entry, looked up): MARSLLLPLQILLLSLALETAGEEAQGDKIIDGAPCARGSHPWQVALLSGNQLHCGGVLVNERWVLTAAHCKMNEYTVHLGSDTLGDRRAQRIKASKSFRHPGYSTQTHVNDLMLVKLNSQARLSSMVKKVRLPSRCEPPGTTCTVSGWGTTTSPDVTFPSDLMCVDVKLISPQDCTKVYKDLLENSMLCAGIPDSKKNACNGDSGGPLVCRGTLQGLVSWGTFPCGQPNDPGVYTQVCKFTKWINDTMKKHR
KLK7 act conf: proKLK7 activation, confirmation; shares compounds with proKLK7 act; purified proKLK7, EDANS-DABCYL substrate fluorescence; scaled: vehicle 0, mature enzyme 100; activation, % at 7 µM; hit rate 68% among 3,200; AID 686949;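 active = activation, as change over the incubation, above the mean of all tested compounds plus 3 SD, cut at about 13% in these data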
EDANS-DABCYL int: counter-screen for kallikrein-7 activators: EDANS-DABCYL optical interference; shares compounds with proKLK7 act; EDANS-DABCYL substrate fluorescence interference, no enzyme, 4 h; solvent 0%, active enzyme control 100%; activation, % at 7 µM; hit rate 80% among 3,200;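 active = activation above the all-compound mean plus 3 SD, ignoring values outside control-based bounds, cut at about 4.8% in these data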;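 also: value is the 4 h activation minus the activation read at time zero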
K7 EDANS ctr: EDANS fluorescence interference in dose response, no enzyme; shares compounds with proKLK7 act; EC50, µM; hit rate 20% among 250; EDANS-DABCYL peptide fluorescence interference;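 active = compounds that raise the fluorescence signal in this interference counterscreen, with EC50 at or below 10 µM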;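 also: intact quenched peptide substrate alone read at 355 nm excitation and 520 nm emission; signal is fluorescence gain from T0 to T4 after four hours at room temperature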
* hit, by the source's call; i = inactive; · = no result given. Sampled rows, rich in hits. Any-hit rate of the full collection: about 2.7%.

SMILES | Neddyl block | PfG6PD inh | FAS TE block | proKLK7 act | KLK7 act conf | EDANS-DABCYL int | others
CC(C)C[C@H]1COc2cc(N3CCCC3)ccc2S(=O)(=O)N1C | · | · | · | 0 | · | ·
C=CCn1c(SCC(=O)Nc2ccccc2-c2ccccc2)nnc1-c1ccc(Cl)cc1 | · | · | · | 1 | · | ·
CC(=O)Nc1oc(-c2cccc3ccccc23)nc1C#N | · | -14 | -4 | 78* | 72* | 72*
Cc1cccc(C(=O)Nc2ccccc2C(=O)OCC(=O)Nc2ccc(C#N)cc2)c1 | i | 25 | 31 | 17* | 0 | -1
CC(=O)Nc1ccc2nc(-c3ccccn3)[nH]c2c1 | · | -9 | -10 | -3 | · | ·
O=C(CN1CCCCCC1)Nc1ccc(F)c(F)c1F | i | -13 | -6 | 0 | · | ·
CN(C(=O)C(C)(C)C)[C@H]1C[C@H]2c3[nH]c4ccccc4c3CCN2C(=O)[C@H]1CO | · | 5 | -37 | 27* | 9 | 9.6*
COc1ccc(-c2cc(C(=O)OCC(=O)NC(C)C)c3ccccc3n2)cc1 | · | -12 | 5 | 21* | 33* | 40*
CC1CCc2[nH]c3ccc(C(=O)NCCCOC(C)C)cc3c2C1 (stereo unspecified) | i | 29 | -2 | 14* | 12 | 12*
Cc1c(CC(=O)N2CCN(C(=O)C3COc4ccccc4O3)CC2)c(=O)oc2cc(O)cc(O)c12 (stereo unspecified) | i | 12 | -8 | 61* | 68* | 67*
COCCN(CCOC)S(=O)(=O)c1ccc(C(=O)Nc2sc3c(c2C(N)=O)CCCCC3)cc1 | · | 25 | -12 | 19* | 4 | 21*
CC(C)N(C(=O)[C@H]1C[C@H](CC(=O)NCCN2CCOCC2)C(=O)N2CCc3c([nH]c4cc(-c5ccco5)ccc34)[C@]12C)C(C)C | · | 6 | -3 | 124* | 120* | 127*
Cc1ccc2nc3c(cc(C(=O)NCC4CCCO4)c(=N)n3CCCOC(C)C)c(=O)n2c1 (stereo unspecified) | i | 6 | -8 | 106* | 45* | 44*
COc1ccc(-c2cc(C(=O)N3CCOCC3)c3cc(C)ccc3n2)cc1 | · | 19 | -1 | 64* | 15* | 21*
O=C1[C@@H]2CSCCS(=O)(=O)N2C(=O)N1C1CCCCC1 | · | · | · | 0 | · | ·
CC(CC(=O)Nc1ccc2c(c1)c(=O)n(C)n2Cc1ccc(F)cc1)C(F)(F)F (stereo unspecified) | · | · | -3 | 16* | -8 | -11
Nc1nc2nc(-c3cccs3)cc(C(F)(F)F)n2n1 | i | 7 | -4 | 82* | 75* | 78*
CC(=O)Oc1ccc2c(=O)c(N3C(=O)c4ccccc4C3=O)c(C)oc2c1 | i | 20 | -7 | 151* | 166* | 164*
COC(=O)[C@]12C[C@H](CC(=O)NCc3ccccc3)C(=O)N(Cc3ccco3)C1=C[C@H](C1CCCC1)O[C@@H]2C | · | · | · | 0 | · | ·
O=C(NC(Cc1ccccc1)c1nc2ccccc2[nH]1)c1ccc(Cl)c([N+](=O)[O-])c1 (stereo unspecified) | i | -38 | 26 | 0 | · | ·
COc1ccc(C2NC(c3ccc(OC)cc3)C(C)C(=O)C2C)cc1 (stereo unspecified) | i | -4 | 15 | 0 | · | ·
CCCCN(CC)CCNC(=O)CCC(=O)Nc1ccc2nc(N3CCN(C)CC3)cc(C)c2c1 | · | -12 | -4 | 78* | 106* | 115*
CC(C)OCCCn1c(=NC(=O)c2cccs2)c(C#N)cc2c(=O)n3ccccc3nc21 | · | 15 | 25 | 54* | 68* | 63*
CCN1CCN(Cc2c(O)c(Cl)cc3c(C)cc(=O)oc23)CC1 | · | 21 | -1 | 71* | 81* | 80*
COc1cccc2[nH]c3c(=O)[nH]cnc3c12 | · | 17 | -8 | 13* | 10 | 14*
SMILES | Neddyl block | PfG6PD inh | FAS TE block | proKLK7 act | KLK7 act conf | EDANS-DABCYL int | others
Cn1c(NCC2CCCCC2)nc2cc(-c3ccsc3)sc2c1=O | i | · | 22 | -1 | · | ·
O=C(c1ccc([N+](=O)[O-])cc1)N(c1ccccn1)c1ccccn1 | i | 7 | -6 | 0 | · | ·
Cc1cccc(-c2cccc3c4c([nH]c23)[C@@H]2C[C@H](N(C)C(=O)NC3CCCCC3)[C@H]([C@H](C)O)C(=O)N2CC4)c1 | · | · | · | -2 | · | ·
COc1nc(-c2ccccc2)c2cc(C)ccc2n1 | · | 5 | 2 | 13* | -2 | 2
O=C1N(Cc2ccccc2)c2ccccc2C12CCCc1sc(CCc3ccccc3)nc12 (stereo unspecified) | · | · | · | 0 | · | ·
CCOC(=O)c1sc2nc(N3CCOCC3)c3c(c2c1N)CCC3 | i | 9 | 27 | -70 | · | ·
Nc1c(C(=O)NCCc2ccccc2)sc2nc(N3CCOCC3)c3c(c12)CCCC3 | i | 55 | 25 | 152* | -19 | -21
C=C(C)CSc1nc2c(cc1C#N)CCC2 | i | -16 | 27 | 0 | · | ·
CCCNC(=O)C[C@H]1CC[C@H]2[C@@H](COc3ccc(NC(=O)c4cncs4)cc3C(=O)N2C)O1 | · | · | · | 0 | · | ·

High-throughput results: PubChem BioAssay, several laboratories
